Test results from PubChem BioAssay (NCATS).
Inconclusive results are not listed. Unless noted, the call rests on the fitted dose curve; in most records, active means well fitted curve in either direction with a large enough effect (not every such curve was filed as active); inconclusive means small, poorly fitted or top-dose-only effect, or another doubt; inactive means flat fitted curve, though single readings scatter.

What was measured:
[1] = AP1 Signaling Pathway (AID 357); conditions: ME-180 AP-1-bla reporter, EGF-induced, beta-lactamase ratio, 5 h; at 17.2 µM (top of the series) unless noted; further: on the % scale 0 is the no-effect control and ±100 the full control effect
How it was run: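 In this screen, ME-180 cells in Opti-MEM with 0.5% dialyzed FBS received EC50 EGF and compound titrations for 5 h. AP-1 reporter beta-lactamase was detected via CCF4 ratio, giving AC50 for positive and negative modulators.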

[2] = NFAT Signaling Pathway (AID 444); conditions: Jurkat NFAT-bla M1, carbachol, beta-lactamase ratio, 5 h; at 17.2 µM (top of the series) unless noted;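 further: carbachol stimulus at about its EC50 of 1 µM final; on the % scale 0 is the no-effect control and ±100 the full control effect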
How it was run: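 Jurkat cells with NFAT-driven β-lactamase reporter and co-expressed M1 receptor, stimulated with carbachol (final 1 uM, ~EC50), compound titration, 5 h at 37 °C. CCF4 loaded 1 h at RT; 460/530 nm ratio gave %activity and AC50.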

[3] = Stat Signaling Pathway (AID 446); conditions: ME-180 SIE beta-lactamase reporter, IL-6 stimulated, 5 h; at 17.2 µM (top of the series) unless noted;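 further: ME-180 cervical cancer cells given 40 pM IL-6 alongside compound; SIE-controlled beta-lactamase reporter measured as 460/530 nm FRET emission ratio; on the % scale 0 is the no-effect control and ±100 the full control effect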
How it was run: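 Screening format detects activators and inhibitors alike: ME-180 SIE-bla cells stimulated at 40 pM IL-6 for 5 hrs with compound, then dual-emission beta-lactamase read at 405 nm excitation.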

[4] = target: Glucocorticoid receptor (Homo sapiens) (UniProt P04150); assay: GR-GFP Redistribution (AID 450;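 active means compounds whose dose series gives a full or clear partial fitted curve of increased nuclear translocation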; further: potency means the concentration at half of the fitted maximal effect)
Chain of Glucocorticoid receptor (Homo sapiens) (P04150 whole entry, looked up): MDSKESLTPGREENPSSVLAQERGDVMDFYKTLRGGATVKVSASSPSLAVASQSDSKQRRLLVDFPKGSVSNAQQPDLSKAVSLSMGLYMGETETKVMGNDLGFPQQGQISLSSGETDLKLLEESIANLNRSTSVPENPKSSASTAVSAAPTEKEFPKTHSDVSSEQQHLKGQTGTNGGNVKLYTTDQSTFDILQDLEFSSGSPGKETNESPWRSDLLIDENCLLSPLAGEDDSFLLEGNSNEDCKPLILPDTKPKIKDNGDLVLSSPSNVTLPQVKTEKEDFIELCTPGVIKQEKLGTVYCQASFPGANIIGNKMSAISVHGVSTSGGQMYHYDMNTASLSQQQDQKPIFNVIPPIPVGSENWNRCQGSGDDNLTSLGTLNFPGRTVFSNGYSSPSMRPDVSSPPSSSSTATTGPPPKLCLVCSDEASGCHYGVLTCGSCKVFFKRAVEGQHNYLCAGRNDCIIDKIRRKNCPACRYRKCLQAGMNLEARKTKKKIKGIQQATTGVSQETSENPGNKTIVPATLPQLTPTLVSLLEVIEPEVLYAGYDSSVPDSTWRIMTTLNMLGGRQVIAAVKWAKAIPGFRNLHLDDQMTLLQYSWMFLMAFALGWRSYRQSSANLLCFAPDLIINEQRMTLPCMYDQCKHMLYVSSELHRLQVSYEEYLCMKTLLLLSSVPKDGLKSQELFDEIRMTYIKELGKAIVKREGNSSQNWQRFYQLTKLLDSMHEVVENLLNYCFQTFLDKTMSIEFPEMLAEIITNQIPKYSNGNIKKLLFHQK

COc1ccc(-c2nc3n(n2)C(=O)CC(c2ccco2)S3)cc1 (centres undefined)
inactive: activity change, negative = inhibition [1] -9.14% | activity change, negative = inhibition [2] 0.813% | activity, negative = inhibition [3] -11.3% | Potency [4] > 20.6 µM

CC(C)Nc1nc(NC(C)C)nc(N(C)n2cnnc2)n1
inactive: activity change, negative = inhibition [1] 9.58% | activity change, negative = inhibition [2] -6.19% | activity, negative = inhibition [3] 4.66% | Potency [4] > 20.6 µM

Clc1ccc2nc(CSc3nc4ccccc4o3)cn2c1
inactive: activity change, negative = inhibition [1] -4.14% | activity change, negative = inhibition [2] 1.67% | activity, negative = inhibition [3] -8.83% | Potency [4] > 20.6 µM

COc1ccc(C2C(C#N)=C(N)SC(N)=C2C#N)cc1OC
inactive: activity change, negative = inhibition [1] 5.54% | activity change, negative = inhibition [2] 29.6% | activity, negative = inhibition [3] 3.8% | Potency [4] > 20.6 µM

COc1cccc(Cn2c(NCc3ccccn3)nc3c2c(=O)n(C)c(=O)n3C)c1
inactive: activity change, negative = inhibition [1] -10.2% | activity change, negative = inhibition [2] 7.02% | activity, negative = inhibition [3] -15.6% | Potency [4] > 20.6 µM

COC(=O)CC1=NC(=O)CS1
inactive: activity change, negative = inhibition [1] 17.8% | activity change, negative = inhibition [2] -3.72% | activity, negative = inhibition [3] 12.3% | Potency [4] > 20.6 µM

CCOc1ccc2c(c1)n([O-])c1c([n+]2=O)CCCC1
inactive: activity change, negative = inhibition [1] 9.01% | activity change, negative = inhibition [2] -13% | activity, negative = inhibition [3] 1.7% | Potency [4] > 20.6 µM

COc1ccccc1-n1c(=O)c2c3c(sc2n2c(SC)nnc12)CCC3
inactive: activity change, negative = inhibition [1] 6.29% | activity change, negative = inhibition [2] -21.2% | activity, negative = inhibition [3] 14.3% | Potency [4] > 20.6 µM

COC(=O)c1ccc(OC(=O)c2ccc(OC)c(OC)c2)c(OC)c1
inactive: activity change, negative = inhibition [1] -0.243% | activity change, negative = inhibition [2] -10.5% | activity, negative = inhibition [3] -2.16% | Potency [4] > 20.6 µM

Cc1ccccc1OCC(O)Cn1c(N2CCN(c3ccccc3)CC2)nc2c1c(=O)[nH]c(=O)n2C (centres undefined)
inactive: activity change, negative = inhibition [1] 14.4% | activity change, negative = inhibition [2] -4.3% | activity, negative = inhibition [3] -10.5% | Potency [4] > 20.6 µM

CC1(C)Cc2c(c(N3CCOCC3)nc3snc(N)c23)CO1
inactive: activity change, negative = inhibition [1] -12.8% | activity change, negative = inhibition [2] -24.1% | activity, negative = inhibition [3] -10.9% | Potency [4] > 20.6 µM

CCn1c(SCC(=O)Nc2ccccc2C(=O)OC)nnc1-c1ccc(N)cc1
inactive: activity change, negative = inhibition [1] -23.2% | activity change, negative = inhibition [2] -3.89% | activity, negative = inhibition [3] 0.432% | Potency [4] > 20.6 µM

COc1cccc(N2CCN(C(=O)c3ccc(=O)oc3)CC2C)c1 (centres undefined)
inactive: activity change, negative = inhibition [1] 26.8% | activity change, negative = inhibition [2] -28.2% | activity, negative = inhibition [3] -1.83% | Potency [4] > 20.6 µM

COc1ccc2nc(/N=C(\N)NC(=O)C(C)(C)C)nc(C)c2c1
inactive: activity change, negative = inhibition [1] 1.33% | activity change, negative = inhibition [2] 0.865% | activity, negative = inhibition [3] 0.61% | Potency [4] > 20.6 µM

CN1C(=O)NC(NC(=O)c2ccco2)(C(F)(F)F)C1=O (centres undefined)
inactive: activity change, negative = inhibition [1] 3.54% | activity change, negative = inhibition [2] 4.93% | activity, negative = inhibition [3] 9.87% | Potency [4] > 20.6 µM

N#Cc1c(N2CCOCC2)nc(-c2ccco2)c2c1CCCC2
inactive: activity change, negative = inhibition [1] 2.51% | activity change, negative = inhibition [2] 4.52% | activity, negative = inhibition [3] 4.59% | Potency [4] > 20.6 µM

CSc1nc(O)c(Cc2ccccc2)c(=O)[nH]1
inactive: activity change, negative = inhibition [1] -12.8% | activity change, negative = inhibition [2] 14.1% | activity, negative = inhibition [3] 0.301% | Potency [4] > 20.6 µM

COc1cc(C2NC(=O)NC(C)=C2C(=O)Nc2cccc(C)c2C)cc(OC)c1OC (centres undefined)
inactive: activity change, negative = inhibition [1] 2.82% | activity change, negative = inhibition [2] 10.2% | activity, negative = inhibition [3] -2.31% | Potency [4] > 20.6 µM

COc1ccc(CC(=O)n2c(CC#N)nc3ccccc32)cc1OC
inactive: activity change, negative = inhibition [1] -7.74% | activity change, negative = inhibition [2] 10.4% | activity, negative = inhibition [3] -5.7% | Potency [4] > 20.6 µM

C(=N\n1cnnc1)/c1cccnc1
inactive: activity change, negative = inhibition [1] -4.05% | activity change, negative = inhibition [2] -13.4% | activity, negative = inhibition [3] 12.5% | Potency [4] > 20.6 µM

Cc1cc(C)n(-c2ncnc3sc(C)c(C)c23)n1
inactive: activity change, negative = inhibition [1] -15.7% | activity change, negative = inhibition [2] -7.26% | activity, negative = inhibition [3] 6.68% | Potency [4] > 20.6 µM

CSCCC(CO)NC(=O)OCc1ccccc1 (centres undefined)
inactive: activity change, negative = inhibition [1] 0.666% | activity change, negative = inhibition [2] -0.945% | activity, negative = inhibition [3] 2.15% | Potency [4] > 20.6 µM

CSc1nc(N)nc(SCC(=O)OC(C)C)c1C#N
inactive: activity change, negative = inhibition [1] -15.6% | activity change, negative = inhibition [2] 6.28% | activity, negative = inhibition [3] -5.26% | Potency [4] > 20.6 µM

CCCC(=O)N1CCc2[nH]c3ccccc3c2C1
inactive: activity change, negative = inhibition [1] -13% | activity change, negative = inhibition [2] 13.8% | activity, negative = inhibition [3] -6.04% | Potency [4] > 20.6 µM

Fc1cnc(N2CCOCC2)nc1NCc1ccccc1
inactive: activity change, negative = inhibition [1] 10.9% | activity change, negative = inhibition [2] -3.23% | activity, negative = inhibition [3] -8.43% | Potency [4] > 20.6 µM

O=C(CN1CCc2[nH]c3ccccc3c2C1)N1CCCCC1
inactive: activity change, negative = inhibition [1] -7.36% | activity change, negative = inhibition [2] -20.1% | activity, negative = inhibition [3] 4.96% | Potency [4] > 20.6 µM
